{"source": "paper PMC7862700", "about": "“An all-to-all approach to the identification of sequence-specific readers for epigenetic DNA modifications on cytosine”", "test_in_all_cases": "DAPPL (digital affinity profiling via proximity ligation, sequencing); 10 mM Tris-HCl pH 7.5, 50 mM NaCl, 1 mM DTT, 4% glycerol, room temperature, 30 min; GST-TFs on glutathione beads, 16-mer random dsDNA library, 0.1% formaldehyde crosslink after washing; high values mean tight binding", "conditions_in_all_cases": "protein: recombinant; tags: N-terminal GST; dsDNA, one strand shown", "key": {"[1]": {"molecular_target": "ETV1 (Homo sapiens, UniProt P50549 1-477)", "sequence (P50549 whole entry, the tested form may be a part)": "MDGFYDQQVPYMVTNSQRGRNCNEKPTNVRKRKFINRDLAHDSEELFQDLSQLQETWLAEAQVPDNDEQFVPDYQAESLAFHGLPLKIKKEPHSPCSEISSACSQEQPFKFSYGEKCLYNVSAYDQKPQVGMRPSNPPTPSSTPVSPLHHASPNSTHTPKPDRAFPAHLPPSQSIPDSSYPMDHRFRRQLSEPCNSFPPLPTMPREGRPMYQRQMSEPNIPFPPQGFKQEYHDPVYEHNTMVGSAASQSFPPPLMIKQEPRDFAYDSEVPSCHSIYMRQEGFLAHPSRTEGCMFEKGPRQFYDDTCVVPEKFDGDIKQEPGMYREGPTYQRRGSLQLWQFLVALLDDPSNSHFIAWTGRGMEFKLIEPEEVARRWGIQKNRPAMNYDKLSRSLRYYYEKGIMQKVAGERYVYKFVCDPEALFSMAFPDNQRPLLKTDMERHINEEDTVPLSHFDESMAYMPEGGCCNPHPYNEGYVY", "procedure,_shortened": "(§1)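 Sequencing on an Illumina NextSeq500 followed washing, crosslinking with 0.1% formaldehyde, proximity ligation (BsaI/T4 ligase, 1 h, 37 °C) and PCR amplification of pools that had been incubated for 30 min at room temperature with 200 nmole of a random double-stranded 16-mer DNA library in Tris/NaCl/DTT/glycerol buffer. Each pool held DNA-barcoded human transcription factors, expressed in yeast as GST fusions and captured on glutathione beads, plus a tag-only sample. Binding signal is a hexamer's read frequency for a factor divided by its frequency in the tag-only sample.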"}, "[2]": {"molecular_target": "T1, ERF (Homo sapiens, UniProt P50548 1-548)", "T1 sequence": "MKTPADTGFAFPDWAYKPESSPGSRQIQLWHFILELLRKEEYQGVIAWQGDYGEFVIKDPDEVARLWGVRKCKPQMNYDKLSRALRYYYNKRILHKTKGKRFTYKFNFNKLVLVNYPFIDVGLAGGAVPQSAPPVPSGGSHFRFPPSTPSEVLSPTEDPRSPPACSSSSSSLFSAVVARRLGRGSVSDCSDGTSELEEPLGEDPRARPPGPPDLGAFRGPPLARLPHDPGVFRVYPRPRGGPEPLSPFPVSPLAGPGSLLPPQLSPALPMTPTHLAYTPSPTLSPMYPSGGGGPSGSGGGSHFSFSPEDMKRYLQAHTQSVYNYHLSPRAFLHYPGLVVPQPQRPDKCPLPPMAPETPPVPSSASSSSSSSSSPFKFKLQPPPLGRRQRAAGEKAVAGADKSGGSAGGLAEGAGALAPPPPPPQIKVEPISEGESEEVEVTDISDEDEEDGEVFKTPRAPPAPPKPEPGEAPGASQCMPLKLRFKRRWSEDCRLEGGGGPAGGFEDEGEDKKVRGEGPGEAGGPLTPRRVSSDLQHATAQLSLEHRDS", "procedure,_shortened": "as §1"}, "[3]": {"molecular_target": "T2, ETV3L (Homo sapiens, UniProt Q6ZN32 1-361)", "T2 sequence": "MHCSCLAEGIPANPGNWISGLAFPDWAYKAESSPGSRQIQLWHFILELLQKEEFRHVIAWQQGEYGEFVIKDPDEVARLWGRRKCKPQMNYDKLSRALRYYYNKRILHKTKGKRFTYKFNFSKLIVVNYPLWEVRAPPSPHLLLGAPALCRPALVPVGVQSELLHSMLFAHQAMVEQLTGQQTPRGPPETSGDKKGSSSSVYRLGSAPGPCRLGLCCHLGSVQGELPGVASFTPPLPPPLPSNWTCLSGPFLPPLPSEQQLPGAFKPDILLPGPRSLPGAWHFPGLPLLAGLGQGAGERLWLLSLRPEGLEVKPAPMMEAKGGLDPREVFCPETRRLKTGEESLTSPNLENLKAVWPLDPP", "procedure,_shortened": "as §1"}, "[4]": {"molecular_target": "T3, ETS2 (Homo sapiens, UniProt P15036 1-469)", "T3 sequence": "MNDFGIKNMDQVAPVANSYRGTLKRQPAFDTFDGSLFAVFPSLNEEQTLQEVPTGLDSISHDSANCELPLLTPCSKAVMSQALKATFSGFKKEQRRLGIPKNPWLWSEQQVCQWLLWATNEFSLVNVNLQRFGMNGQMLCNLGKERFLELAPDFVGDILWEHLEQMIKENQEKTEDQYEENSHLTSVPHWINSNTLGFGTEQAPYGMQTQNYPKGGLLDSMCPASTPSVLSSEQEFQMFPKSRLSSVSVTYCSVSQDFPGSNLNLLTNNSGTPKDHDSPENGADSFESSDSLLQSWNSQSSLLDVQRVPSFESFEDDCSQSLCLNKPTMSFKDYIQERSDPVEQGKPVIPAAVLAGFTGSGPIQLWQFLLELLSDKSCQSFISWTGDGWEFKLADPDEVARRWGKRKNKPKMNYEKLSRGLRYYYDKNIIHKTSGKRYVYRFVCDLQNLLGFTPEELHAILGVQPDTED", "procedure,_shortened": "as §1"}, "[5]": {"molecular_target": "T4, SPDEF (Homo sapiens, UniProt O95238 1-335)", "T4 sequence": "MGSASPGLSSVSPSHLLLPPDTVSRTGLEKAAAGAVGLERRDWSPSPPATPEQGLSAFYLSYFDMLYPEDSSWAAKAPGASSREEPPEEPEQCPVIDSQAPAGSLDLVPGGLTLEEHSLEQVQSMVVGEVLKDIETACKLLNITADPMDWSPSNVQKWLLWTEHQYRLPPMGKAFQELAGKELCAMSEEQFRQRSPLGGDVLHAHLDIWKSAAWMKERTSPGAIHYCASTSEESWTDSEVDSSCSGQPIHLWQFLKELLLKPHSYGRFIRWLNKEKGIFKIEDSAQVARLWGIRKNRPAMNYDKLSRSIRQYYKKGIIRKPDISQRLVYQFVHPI", "procedure,_shortened": "as §1"}, "[6]": {"molecular_target": "T5, ETV7 (Homo sapiens, UniProt Q9Y603 1-341)", "T5 sequence": "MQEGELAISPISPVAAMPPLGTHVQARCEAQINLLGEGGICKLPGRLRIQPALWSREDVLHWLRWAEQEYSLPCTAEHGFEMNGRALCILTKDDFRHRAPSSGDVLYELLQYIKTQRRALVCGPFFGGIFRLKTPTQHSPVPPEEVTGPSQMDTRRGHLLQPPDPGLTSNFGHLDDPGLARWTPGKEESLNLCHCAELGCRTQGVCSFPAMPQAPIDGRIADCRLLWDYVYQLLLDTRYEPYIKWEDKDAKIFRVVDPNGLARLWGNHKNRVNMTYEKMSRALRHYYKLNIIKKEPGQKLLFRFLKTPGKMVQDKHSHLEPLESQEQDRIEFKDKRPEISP", "procedure,_shortened": "as §1"}, "[7]": {"molecular_target": "T6, ELF5 (Homo sapiens, UniProt Q9UKW6-2 1-255)", "T6 sequence": "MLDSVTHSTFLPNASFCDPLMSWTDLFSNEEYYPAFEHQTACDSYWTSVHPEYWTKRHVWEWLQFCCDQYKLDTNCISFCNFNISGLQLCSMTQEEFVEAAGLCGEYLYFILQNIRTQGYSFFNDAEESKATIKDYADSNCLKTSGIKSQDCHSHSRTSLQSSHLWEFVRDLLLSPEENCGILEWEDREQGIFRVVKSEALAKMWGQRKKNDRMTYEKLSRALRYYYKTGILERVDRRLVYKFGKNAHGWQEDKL", "procedure,_shortened": "as §1"}, "[8]": {"molecular_target": "T7, ETV3 (Homo sapiens, UniProt P41162-2 1-143)", "T7 sequence": "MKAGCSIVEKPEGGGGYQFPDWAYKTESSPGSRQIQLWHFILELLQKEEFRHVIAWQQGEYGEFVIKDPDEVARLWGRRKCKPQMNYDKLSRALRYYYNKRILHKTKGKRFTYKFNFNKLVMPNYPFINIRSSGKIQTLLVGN", "procedure,_shortened": "as §1"}, "[9]": {"molecular_target": "ETV6 (Homo sapiens, UniProt P41212 1-452)", "sequence (P41212 whole entry)": "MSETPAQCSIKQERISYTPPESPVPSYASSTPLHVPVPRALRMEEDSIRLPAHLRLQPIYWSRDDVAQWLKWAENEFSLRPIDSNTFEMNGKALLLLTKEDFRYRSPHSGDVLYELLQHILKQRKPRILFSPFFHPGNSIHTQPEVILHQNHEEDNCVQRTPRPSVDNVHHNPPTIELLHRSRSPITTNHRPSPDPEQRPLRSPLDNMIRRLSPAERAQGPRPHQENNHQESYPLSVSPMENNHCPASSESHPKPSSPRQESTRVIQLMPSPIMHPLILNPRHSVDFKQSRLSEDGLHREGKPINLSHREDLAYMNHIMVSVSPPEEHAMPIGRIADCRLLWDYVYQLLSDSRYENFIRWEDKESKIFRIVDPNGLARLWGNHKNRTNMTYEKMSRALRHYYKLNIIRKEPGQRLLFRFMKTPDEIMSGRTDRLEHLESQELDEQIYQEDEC", "procedure,_shortened": "as §1"}}, "data": [{"sequence": "CTGGTT", "values": [{"measurement": "binding signal", "setting": "[1]", "result": "1.3 fold enrichment (6-mer frequency, TF over GST control)"}, {"measurement": "binding signal", "setting": "[2]", "result": "1.2 fold enrichment (6-mer frequency, TF over GST control)"}, {"measurement": "binding signal", "setting": "[3]", "result": "1.35 fold enrichment (6-mer frequency, TF over GST control)"}, {"measurement": "binding signal", "setting": "[4]", "result": "1.29 fold enrichment (6-mer frequency, TF over GST control)"}, {"measurement": "binding signal", "setting": "[5]", "result": "1.39 fold enrichment (6-mer frequency, TF over GST control)"}, {"measurement": "binding signal", "setting": "[6]", "result": "1.28 fold enrichment (6-mer frequency, TF over GST control)"}, {"measurement": "binding signal", "setting": "[7]", "result": "1.38 fold enrichment (6-mer frequency, TF over GST control)"}, {"measurement": "binding signal", "setting": "[8]", "result": "1.45 fold enrichment (6-mer frequency, TF over GST control)"}, {"measurement": "binding signal", "setting": "[9]", "result": "1.32 fold enrichment (6-mer frequency, TF over GST control)"}]}]}
